aSyn 5UTR act: Activators via SNCA 5'UTR binding, MLPCN; alpha-synuclein 5'UTR reporter, activators screen; activity score, % (tested at 7.5 µM), hits read low; 7.1% of 300,000 active; in the data active = activity score below about -60%
Each line names hits and unclear results; the compound was inactive in the other large screens. These entries were drawn from the full list.

Cn1/c(=N\NC(=O)C2CCCCC2)sc2ccccc21	aSyn 5UTR act -141
O=C(CSCc1ccccc1)N1CCN(c2ccccc2)CC1	aSyn 5UTR act -103
COc1ccc2cc(CN(CC3CCCO3)S(=O)(=O)c3ccc(C(C)=O)cc3)c(=O)[nH]c2c1 (stereo not drawn)	aSyn 5UTR act -77.9
O=c1c2ccccc2oc2cc(C#Cc3ccccn3)ccc12	aSyn 5UTR act -67
COc1cccc(-c2cc(=O)c3cc(NC(=O)c4ccccc4)ccc3[nH]2)c1	none
O=C(NC(=S)Nc1ccccc1Cl)c1ccco1	aSyn 5UTR act -112
O=C1c2ccccc2NC(c2ccc3c(c2)OCO3)N1O (stereo not drawn)	aSyn 5UTR act -120.5
O=C(Nc1nc(-c2cccs2)cs1)c1ccc(Cl)cc1	aSyn 5UTR act -88.3
O=C(O)c1ccc(N/N=C/c2c[nH]c3ccccc23)cc1	none
O=C(/C=C/c1ccc(F)cc1)Nc1nc2ccccc2[nH]1	aSyn 5UTR act -129
O=C(NC1CCCCCC1)C(=S)NC1CCCCC1	aSyn 5UTR act -98
O=c1c2ccc(Cl)cc2nc(-c2cccc(C(F)(F)F)c2)n1O	none
O=C(NC(=S)Nc1ccccc1O)c1ccccc1Cl	aSyn 5UTR act -126.9
Fc1ccccc1NC(=S)N/N=C/c1ccccc1Br	aSyn 5UTR act -247.5
COC(=O)c1ccnc(SCC(=O)c2ccccc2)c1	aSyn 5UTR act -117.5
CC(C)c1c(O)cc(-c2ccncc2)n(-c2ccc(Cl)cc2)c1=O	none
Cc1cn(-c2cc(C(=O)Nc3ccc(C)c(NC(=O)C(=O)c4c[nH]c5ccccc45)c3)cc(C(F)(F)F)c2)cn1	none
COc1ccc(NC(=S)NNc2ccc(C(=O)O)cc2)cc1	aSyn 5UTR act -107.1
Cc1cccc(NC(=O)C(=O)NCCCc2ccccc2)c1	aSyn 5UTR act -77
CCC1CCCCN1CCCNC(=O)CC1Oc2ccccc2NC1=O (stereo not drawn)	aSyn 5UTR act -75
COc1ccccc1Nc1nc(Cl)c(C=O)s1	aSyn 5UTR act -104
O=C(Nc1ccccn1)c1ccc(Cl)c(S(=O)(=O)N2CCCCCC2)c1	aSyn 5UTR act -81.3
C#CCn1c(C)cc(C)c(S(=O)(=O)c2ccccc2)c1=O	aSyn 5UTR act -73
O=C(/C=C/c1ccco1)Nc1ccc2nn(-c3ccccc3)nc2c1	aSyn 5UTR act -209
O=C(Nc1ccccn1)c1ccc(COc2ccccc2Cl)o1	aSyn 5UTR act -71
Cc1ccc(-c2cc(C(=O)N/N=C/c3c(C)nn(-c4ccccc4)c3C)[nH]n2)cc1	none
Brc1ccc(-c2nc(-c3ccncc3)no2)cc1	aSyn 5UTR act -184
Cn1ncc(SCc2ccccc2)c(Cl)c1=O	aSyn 5UTR act -64
Cc1cnc(NC(=O)c2ccc(-c3nc4ccccc4s3)o2)s1	aSyn 5UTR act -83.7
O=C(CCCc1ccccc1)NC12CC3CC(CC(C3)C1)C2	aSyn 5UTR act -151
O=C(CSc1nnc(-c2ccccn2)o1)Nc1cccc(Cl)c1	aSyn 5UTR act -194.0
Cc1cc2ncn(/N=C/c3ccc([N+](=O)[O-])s3)c2cc1C	aSyn 5UTR act -117
CC(=O)Nc1ccc(C(=O)Nc2cc(C)on2)cc1	aSyn 5UTR act -85
Cc1sc(NC(=O)c2cccs2)nc1-c1ccccc1	aSyn 5UTR act -199.2
Cc1cccc(/C(N)=N/OC(=O)c2ccco2)c1	aSyn 5UTR act -109
O=C(Cn1nnc(-c2ccc(OCc3ccccc3F)cc2)n1)N1CCOCC1	aSyn 5UTR act -70
Cc1ccccc1-n1c(C)cc(/C=C(\C#N)C(=O)NCC2CCCO2)c1C (stereo not drawn)	aSyn 5UTR act -93.6
CC1CCC(=C(C#N)c2nc(-c3cc4ccccc4oc3=O)cs2)CC1 (stereo not drawn)	aSyn 5UTR act -258.5
Cc1ccc(NC(=O)c2c(C)nn(-c3ccccc3)c2Cl)cc1	aSyn 5UTR act -81
CN(C(=O)C1CCC(=O)N(Cc2cccc(F)c2)C1)C1CCCCC1 (stereo not drawn)	aSyn 5UTR act -126
Cc1c(CCC(=O)N2CCC[C@H]2C(=O)O)c(=O)oc2cc3oc4c(c3cc12)CCCC4	none
C/C(=C\c1ccccc1)C(=O)Nc1cc(C)on1	aSyn 5UTR act -161.0
CCN(CC)c1ccc(/C=C/c2ccc3ccc(OC)cc3[n+]2CC)cc1	aSyn 5UTR act -87
Cc1cc(NC(=O)c2ccco2)no1	aSyn 5UTR act -61.8
O=C1c2ccccc2C(=O)N1CCOc1cccc(Br)c1	aSyn 5UTR act -71.2
O=C(O)c1ccc(N/N=C/c2cn(Cc3ccccc3F)c3ccccc23)cc1	aSyn 5UTR act -65.2
Cn1c(SCC(=O)c2ccccc2)nnc1-c1cnccn1	aSyn 5UTR act -67.0
C/C(=N\NC(=O)c1ccccc1F)c1cccc(NC(=O)c2ccc(C)cc2)c1	aSyn 5UTR act -74
COc1ccc2[nH]c(N=Nc3ccccc3C)c(O)c2c1	aSyn 5UTR act -207
Cc1ccc(NC(=O)N/C=C/c2ccc(Cl)cc2)cc1	aSyn 5UTR act -94.3
O=C(Nc1ccc2ccccc2c1)c1cccc([N+](=O)[O-])c1	aSyn 5UTR act -113
O=c1c2ccccc2nnn1COc1ccc(F)cc1Cl	aSyn 5UTR act -118
O=C(NC1CCCCC1)Sc1ccc(Cl)cc1	aSyn 5UTR act -71.7
CCOC(=O)c1cccc(NC(=O)c2ccc3c(c2)OCO3)c1	aSyn 5UTR act -126
Cc1ccc(-c2csc(NC(=O)c3cccc(C)c3)c2C(=O)O)cc1	aSyn 5UTR act -70.9
Cc1occc1-c1nc(-c2ccncc2)no1	aSyn 5UTR act -77
COC(=O)CCc1sc(Nc2ccccc2)nc1-c1ccc(OC)cc1	aSyn 5UTR act -62
O=C(NCCc1ccccc1)/C(=N\O)c1ccccc1	aSyn 5UTR act -107
Cc1ccc(S(=O)(=O)Nc2cccc(-c3ccc(N4CCCCCC4)nn3)c2)cc1C	aSyn 5UTR act -117
CC(C)CC(=O)Nc1ccc2oc(-c3cccnc3)nc2c1	aSyn 5UTR act -120.1
O=c1c2ccccc2nnn1CSc1nnc2ccccn12	aSyn 5UTR act -93
Cc1cc(=O)[nH]c(N=N/C(=N/Nc2ccc(O)cc2)c2ccccc2)n1	aSyn 5UTR act -100.2
CCOc1ccc(C(=O)Nc2ncccc2Cl)cc1	aSyn 5UTR act -116
N#Cc1ccccc1/C=N/Nc1nc(-c2ccccc2)c2cc(Cl)ccc2n1	aSyn 5UTR act -95.2
O=C(Nc1ccccc1C(F)(F)F)c1cc2ccccc2o1	aSyn 5UTR act -209.4
COC(=O)c1ccc(C(=O)NC2CCCc3c2cnn3-c2ccc(C)c(C)c2)cc1 (stereo not drawn)	none
Cc1cc2nc(-c3ccc(SCC(=O)Nc4ccc5c(c4)OCCO5)nc3)[nH]c2cc1C	aSyn 5UTR act -207.0
Cc1ccc(NC(=O)C2CCCN(c3ncccn3)C2)c(C)c1 (stereo not drawn)	aSyn 5UTR act -78.5
C(=N\Nc1nc(-c2ccccc2)cs1)/c1ccco1	aSyn 5UTR act -351
COc1cccc(C(=O)Nc2nc3ccccc3[nH]2)c1	none
Cc1c(C(=O)NC2CCC(C)CC2)oc2ccccc12 (stereo not drawn)	aSyn 5UTR act -143.0
Cc1cc(/C=C2\SC(=S)N(C)C2=O)c(C)n1-c1ccccc1O	aSyn 5UTR act -125.8
COc1cccc(COC(=O)Nc2ccccc2F)c1	aSyn 5UTR act -146.0
CC(C)COc1ccc(-c2nnn(CC(=O)N3CCCC3)n2)cc1	aSyn 5UTR act -89
CCCn1nnc(NC(=O)c2cc3ccccc3o2)n1	aSyn 5UTR act -156.0
COc1ccc(OCCSc2ncnc3nc[nH]c23)cc1	aSyn 5UTR act -81
CC(=O)Nc1nc(-c2ccc3c(c2)CCO3)cs1	aSyn 5UTR act -125
Cc1cccc(-n2c(C)cc(C(=O)NC3CCCCC3)c2C)c1	aSyn 5UTR act -76
Cc1cccc(C)c1NC(=O)/C(C#N)=C/c1ccc(-c2ccc(C(=O)O)cc2)o1	aSyn 5UTR act -127.1
CC1(C)CC(=O)c2ccc(OCc3ccc([N+](=O)[O-])cc3)cc2O1	aSyn 5UTR act -151

Source: PubChem BioAssay (Broad Institute)
